Screens: PubChem, National Center for Advancing Translational Sciences (NCATS)
Shown are actives, neighbours in structure and some others; about 21% of the full set was active somewhere.
Shiga inhibitor: blocks Shiga toxin action in Vero cells. inhibition, % at 38.7 µM. Vero cells, Shiga toxin protein synthesis inhibition reporter. 290,000 compounds, 9.2% hits; in the data active = inhibition mostly above about 28%, no sharp cut-off; inactive = mostly below about 43%; note: 0% is about no effect
Cycloheximide cs: counter-screen hit for Shiga toxin inhibitors, cycloheximide; 300,000 compounds, 12% hits; max response, %; cell reporter, cycloheximide protein synthesis inhibition counterscreen; AID 2314; in the data active = max response mostly above about 13%, no sharp cut-off; inactive = mostly below about 14%; note: read at 38.3 µM for the half of the compounds with a filed dose; 0% is about no effect
Pf growth 96h: P. falciparum growth inhibition at 96 hour, primary screen for plastid delayed-death inhibitors | P. falciparum luciferase reporter growth, 96 h | Potency, µM (top dose mostly 28.7 µM), inactives show at the highest dose activity change, negative = inhibition, hits mostly inhibitors | 320,000 compounds, 6.9% hits | AID 504834; active = well fitted inhibition curve with a large enough effect; inconclusive = small, poorly fitted or top-dose-only effect, or another doubt; inactive = no such curve, though single readings can be large or run the other way; note: potency is the fitted concentration of half-maximal effect; % is set by controls: 0 for no effect and ±100 for the full control effect
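Plates of compound plus infected erythrocytes (2% hematocrit, 0.05% parasitemia final) incubate 96 hours, 37 C, 5% CO2. Detection reagent added; reduced luminescence from the parasites' luciferase reporter flags inhibition.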
Pf growth 48h: inhibits P. falciparum growth in the first generation, 48 h. 310,000 compounds, 5.9% hits. P. falciparum luciferase growth in erythrocytes, 48 h. Potency, µM (top dose mostly 28.7 µM), without a hit: at the highest dose activity change, negative = inhibition, usual class: inhibitors; active = well fitted inhibition curve with a large enough effect; inconclusive = small, poorly fitted or top-dose-only effect, or another doubt; inactive = no such curve, though single readings can be large or run the other way; note: potency is the fitted concentration of half-maximal effect; % is set by controls: 0 for no effect and ±100 for the full control effect
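Erythrocytes infected with P. falciparum carrying an integrated firefly luciferase reporter (2% hematocrit, 0.1% parasitemia final) were exposed to compounds in RPMI 1640 with 0.5% Albumax at 37 C, 5% CO2. Growth inhibition was scored as reduced luminescence.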
NS1 function inh: inhibitors of influenza NS1 protein function | Potency, µM (series often up to 46.1 µM), for inactives: at the highest dose activity, positive = more growth | 270,000 compounds, 0.4% hits; note: potency is the fitted concentration of half-maximal effect; actives are rising curves; nearly all actives have a fitted effect of over 50% in size
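Growth recovery, yeast-based: influenza A NS1 expressed in S. cerevisiae causes slow growth, and suppressors are detected by OD600. The parent strain without NS1 is used as positive control.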
SARS PLP yeast: SARS-CoV PLP inhibition in yeast; 330,000 compounds, 0.19% hits; AID 485353; Potency, µM (titrated, usually from 32.9 µM), without a hit: at the top dose activity, positive = growth rescue, hits mostly activators; S. cerevisiae expressing SARS-CoV PLpro, growth rescue; note: potency is the fitted concentration of half-maximal effect; 0% is about no effect; nearly all actives have a fitted effect of over 55% in size
* marks the source's active call; other numbers are inactive results; [ ] = dose if it differs, or a comment. Unless noted, calls come from the whole dose curve.

Cn1c(=O)n(C)c2cc(NC(=O)c3ccccc3[N+](=O)[O-])c(Br)cc21 was read as Shiga inhibitor 18, Cycloheximide cs 1, Pf growth 96h inconclusive, Pf growth 48h inconclusive, NS1 function inh 11% and SARS PLP yeast 0%.
For CCCCOc1ccc(/C=N/Nc2cc(N3CCOCC3)nc(C)n2)cc1 the results were Shiga inhibitor 3, Cycloheximide cs 4, Pf growth 96h -18%, Pf growth 48h 0%, NS1 function inh inconclusive and SARS PLP yeast 1%.
Cc1cc(N2CCN(C(c3ccccc3)c3ccccc3)CC2)n2ncnc2n1 was read as Shiga inhibitor -14, Cycloheximide cs 0, Pf growth 96h -21%, Pf growth 48h -22% and NS1 function inh -108%.
For O=C(NCCOC(=O)c1ccc(S(=O)(=O)N2CCOCC2)cc1)c1cccnc1 the results were Shiga inhibitor -5, Cycloheximide cs -3, Pf growth 96h 2.3µM*, Pf growth 48h 1%, NS1 function inh -8% and SARS PLP yeast 3%.
For CC(C)[C@H](NC(=O)OCc1ccccc1)C(=O)NC(C=O)Cc1ccccc1 (stereo not given in full) the results were Pf growth 96h 3.7µM* and Pf growth 48h 1.3µM*.
COc1ccc(C2=Nn3c(nnc3C(F)(F)F)SC2)cc1 was read as Shiga inhibitor -9, Cycloheximide cs -1, Pf growth 96h -4%, Pf growth 48h -12%, NS1 function inh 1% and SARS PLP yeast -2%.
Cc1ccc(/C=C2\C(=O)Nc3ccccc32)o1 was read as Shiga inhibitor 21, Cycloheximide cs 18*, Pf growth 96h 90%, Pf growth 48h 35%, NS1 function inh -34% and SARS PLP yeast -114%.
CC(=O)Nc1nc(COc2ccccc2)cs1 was read as Shiga inhibitor 64*, Cycloheximide cs 44*, Pf growth 96h inconclusive, Pf growth 48h 173%, NS1 function inh 2% and SARS PLP yeast -1%.
Screening CCc1ccc(OCC(=O)NC(=S)Nc2ccc(S(=O)(=O)NC3CCCCC3)cc2)cc1 returned Shiga inhibitor -18, Cycloheximide cs 1, Pf growth 48h 3%, NS1 function inh 1% and SARS PLP yeast -9%.
Screening CCN(CC)c1ccc(/C=N/Nc2ccccc2)c(O)c1 returned Shiga inhibitor 29, Cycloheximide cs 23*, Pf growth 96h inconclusive, Pf growth 48h inconclusive, NS1 function inh 19% and SARS PLP yeast -5%.
`CC(C)(C)c1ccc(OCCCn2ccnc2)cc1` gave Shiga inhibitor 15, Cycloheximide cs 8.4*, Pf growth 96h inconclusive, Pf growth 48h inconclusive, NS1 function inh -11% and SARS PLP yeast -5%.
For O=C(O)c1ccc(-c2nnc(-c3ccc([N+](=O)[O-])cc3)o2)cc1 the results were Shiga inhibitor -10, Cycloheximide cs 9, Pf growth 96h 284%, Pf growth 48h 21%, NS1 function inh 18% and SARS PLP yeast 4%.
`CN(C)C(=O)CN1CCN(Cc2cn(C)nc2-c2ccc3c(c2)OCCO3)CC1` gave Shiga inhibitor -10, Cycloheximide cs -2, Pf growth 96h 10µM*, Pf growth 48h 10%, NS1 function inh 7% and SARS PLP yeast 0%.
CC(C)(C)c1ccc(S(=O)(=O)NCC(=O)Nc2ccc(-c3nc4ccccc4s3)cc2)cc1 was read as Shiga inhibitor 123*, Cycloheximide cs 38*, Pf growth 48h 29%, NS1 function inh 6% and SARS PLP yeast 1%.
CC1CCCN(C(=O)CN2CCC(c3nc4ccc(Cl)cc4[nH]3)CC2)C1 (stereo not given) was read as Shiga inhibitor -4, Cycloheximide cs -6, Pf growth 96h inconclusive, Pf growth 48h inconclusive, NS1 function inh -7% and SARS PLP yeast 1%.
For Cc1ccc(NC(=O)Nc2ccc(F)cc2)nc1 the results were Shiga inhibitor 65*, Cycloheximide cs 47*, Pf growth 96h 2%, Pf growth 48h 146%, NS1 function inh -3% and SARS PLP yeast 5%.
Screening COc1ccccc1CNC(=O)C1CCN(S(=O)(=O)c2c(C)noc2C)CC1 returned Shiga inhibitor 8, Cycloheximide cs 4, Pf growth 96h -2%, Pf growth 48h 10%, NS1 function inh -2% and SARS PLP yeast -1%.
`Cc1cc(C(=O)c2cnc(/N=C/N(C)C)s2)c(F)cc1Cl` gave Shiga inhibitor 15, Cycloheximide cs 9, Pf growth 96h 45%, Pf growth 48h 20% and SARS PLP yeast 0%.
Screening O=C(COC(=O)C12CC3CC(CC(Br)(C3)C1)C2)Nc1cccc(S(=O)(=O)N2CCOCC2)c1 returned SARS PLP yeast -22%.
For COc1ccc(-c2cc(C(=O)NC(Cc3cc4ccccc4[nH]3)C(=O)O)c(C)o2)cc1OC (stereo not given) the results were Shiga inhibitor 49*, Cycloheximide cs 33*, Pf growth 96h -3%, Pf growth 48h 50% and SARS PLP yeast -1%.
O=C1NC(=S)N/C1=C\c1cccnc1 was read as Shiga inhibitor 7, Cycloheximide cs 7, Pf growth 96h -6%, Pf growth 48h 55%, NS1 function inh -3% and SARS PLP yeast 1%.
`CC1CCCCN1C(=O)CCn1c(=O)oc2ccccc21` (stereo not given) gave Shiga inhibitor 2, Cycloheximide cs 0, Pf growth 96h 0%, Pf growth 48h 59%, NS1 function inh 2% and SARS PLP yeast -3%.
Screening COc1cccc(C(=O)N2CCC(C(=O)NCc3ccc(C)cc3)CC2)c1 returned Shiga inhibitor -12, Cycloheximide cs 1, Pf growth 96h 1%, Pf growth 48h inconclusive, NS1 function inh -2% and SARS PLP yeast 2%.
`Cc1nc(N2CCN(S(=O)(=O)c3ccc(F)cc3)CC2)c2c(-c3cccs3)csc2n1` gave Shiga inhibitor -2, Cycloheximide cs 13, Pf growth 96h inconclusive, Pf growth 48h inconclusive and SARS PLP yeast 0%.
Screening Cc1nn(CC2CC2)c(=O)n1-c1ccccc1F returned Shiga inhibitor 20, Cycloheximide cs 2, Pf growth 96h 24%, Pf growth 48h -3% and SARS PLP yeast -2%.
Cc1cccc(N2CCN(C(=O)c3cccs3)CC2)c1C was read as Shiga inhibitor -9, Cycloheximide cs -3, Pf growth 96h 10µM*, Pf growth 48h -4%, NS1 function inh -54% and SARS PLP yeast -7%.
`COc1cc(C(=O)Nc2ccc(S(=O)(=O)N(C)c3ccccc3)cc2)cc(OC)c1OC` gave Shiga inhibitor 14, Cycloheximide cs -3, Pf growth 96h -13%, Pf growth 48h -12%, NS1 function inh inconclusive and SARS PLP yeast 13%.
O=C(CCN1C(=O)/C(=C\c2ccccc2Cl)SC1=S)Nc1cccnc1 was read as Shiga inhibitor 0, Cycloheximide cs -4, Pf growth 96h inconclusive, Pf growth 48h 8%, NS1 function inh 19% and SARS PLP yeast 13%.
Screening CC(=O)NCCc1nc2cc(NC(=O)c3ccc([N+](=O)[O-])cc3)ccc2n1C returned Shiga inhibitor 5, Cycloheximide cs 13, Pf growth 96h 205%, Pf growth 48h 148%, NS1 function inh -3% and SARS PLP yeast 0%.
For CCOC(=O)C1=C(C)N(C)C(C)=C(C(=O)OCC)C1c1ccccc1 the results were Shiga inhibitor -13, Cycloheximide cs -2, Pf growth 96h inconclusive, Pf growth 48h 5.2µM*, NS1 function inh -8% and SARS PLP yeast 11%.
